Screening results deposited in PubChem BioAssay by National Center for Advancing Translational Sciences (NCATS).
An excerpt weighted towards active compounds, which were near 7.2% of everything screened.
Sm TGR block: S. mansoni TGR enzyme inhibition | 360,000 compounds, 3% hits | Potency, µM (doses to about 114 µM), for the others: at the highest dose activity change, negative = inhibition, actives largely listed as inhibitors | AID 485364 | purified TGR, DTNB reduction, TNB absorbance 405 nm | Q962Y6; also: nearly all actives have a fitted effect of over 60% in size
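Kinetic colorimetric format: TGR-catalysed, NADPH-driven DTNB reduction monitored via TNB absorbance. Enzyme dispensed at 20 nM; compound exposure 15 min at room temperature before reaction start.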
MARV entry inh: Marburg virus entry inhibition | Marburg virus pseudotyped entry inhibition, cell reporter | Potency, µM (top dose mostly 37.8 µM), inactives show top-dose activity change, negative = inhibition, usual class: inhibitors | 300,000 compounds, 1.8% hits; calls by dose curve; tested in HEK293 cells
RE007 growth inh: less growth of the S. pombe RE007 Vpr strain; Potency, µM (series often up to 92.2 µM), inactives show top-dose activity change, negative = less growth, actives largely listed as inhibitors; S. pombe RE007 Vpr strain, BacTiter-Glo ATP luminescence, 24 h; 360,000 compounds, 0.21% hits; active = well fitted falling curve with a large enough effect; inconclusive = small, poorly fitted or top-dose-only effect; inactive = no such curve, though single readings can be large or run the other way; also: nearly all actives have a fitted effect of over 50% in size
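Fission yeast RE007 carrying one integrated HIV-1 vpr copy, seeded at OD 0.01 in PMG+AL medium with 23 nL pinned compound. Grown 24 h at 30 degrees; viability read by BacTiter-Glo luminescence after 5 min.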
HCV inh: HCV inhibition | Huh7.5.1 HCVcc-Cre infection, luciferase reporter, 44 h | Potency, µM (doses to about 41.8 µM), inactives show at the highest dose activity change, negative = inhibition, usual class: inhibitors | 340,000 compounds, 3.4% hits | AID 651820
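Luciferase read-out (15 sec integration) after a 15 min room-temperature substrate step quantifies HCVcc-Cre infection. Cells, 1,000 per well, had compound added 4 h post-plating, then virus at ~0.5 moi, and were cultured 44 h.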
Lassa entry inh: blocks Lassa virus binding to or entry into cells; Lassa virus pseudotype entry inhibition, cell reporter; Potency, µM (highest dose often 37.9 µM), for the others: top-dose activity change, negative = inhibition, actives largely listed as inhibitors; 300,000 compounds, 1.2% hits; calls by dose curve; tested in HEK293 cells; also: nearly all actives have a fitted effect of over 50% in size
FMDV antiviral: blocks foot and mouth disease virus; FMDV antiviral cell-based qHTS; AID 1159524; 410,000 compounds, 1.2% hits; Potency, µM (doses to about 57.9 µM), for the others: at the highest dose activity change, negative = inhibition, usual class: inhibitors; calls by dose curve; tested in HEK293T cells; also: read-out not given here; nearly all actives have a fitted effect of over 45% in size
An asterisk follows results filed as active; ! = a repeat was not active; [ ] = remark or other dose. Unless noted, calls follow the shape of the dose curve; as a rule, active = well fitted curve in the direction sought with a large enough effect; inconclusive = small, poorly fitted or top-dose-only effect, or another doubt; inactive = no such curve, though single readings can be large; an effect the other way counts as inactive or inconclusive. % is scaled to controls: 0 for no effect and ±100 for the full control effect; potency is read from the fitted curve at half-maximal effect.

What do the screens show for `O=C(CC(c1ccccc1)c1cc(Br)ccc1O)NCC1(c2ccccc2)CCCC1` (stereo unspecified)?
Sm TGR block: -4%; MARV entry inh: inconclusive; Lassa entry inh: inconclusive; FMDV antiviral: inconclusive

Results for CC1CCN(c2nc(-c3ccncc3)nc3ccccc23)CC1 ?
Sm TGR block: -20%; MARV entry inh: inconclusive; RE007 growth inh: inconclusive; HCV inh: 7.1µM*; Lassa entry inh: 9%; FMDV antiviral: inconclusive

Results for CC1CCCN(c2ncnc3c2cnn3-c2ccc(Cl)cc2)C1 (stereo unspecified) ?
Sm TGR block: 12%; RE007 growth inh: 0%; HCV inh: -2%; FMDV antiviral: 25µM*

Results for CC12CC(c3ccccc3O1)N(C(=O)c1ccco1)C(=S)N2c1ccccc1 (stereo unspecified) ?
Sm TGR block: 0%; MARV entry inh: 16µM*; RE007 growth inh: -11%; HCV inh: -10%; Lassa entry inh: inconclusive; FMDV antiviral: -15%

What do the screens show for `CN1CCN(C(=S)c2ccc(OCC(=O)Nc3cccc(C(F)(F)F)c3)cc2)CC1`?
Sm TGR block: 2%; MARV entry inh: inconclusive; RE007 growth inh: -3%; HCV inh: inconclusive; Lassa entry inh: inconclusive; FMDV antiviral: 20µM*

What do the screens show for `CS(=O)(=O)Cc1cc(Sc2ccccc2)nc(-c2ccncc2)n1`?
Sm TGR block: -1%; MARV entry inh: inconclusive; RE007 growth inh: 12%; HCV inh: 3.2µM*; Lassa entry inh: -14%; FMDV antiviral: -14%

What do the screens show for `COc1ccc(/C=N/NC(=S)Nc2ccccc2)cc1COc1cccc(C)c1C`?
Sm TGR block: -22%; RE007 growth inh: 5%; HCV inh: -3%; FMDV antiviral: -16%

How did O=S(=O)(/C=C/c1ccccc1)N1CCC(n2c(C3CCCO3)nc3cccnc32)CC1 (stereo unspecified) do in these assays?
FMDV antiviral: 7%

How did COc1ccc(OC)c(NC(=O)CSc2ccc(-c3ccco3)nn2)c1 do in these assays?
Sm TGR block: 3.5µM*; RE007 growth inh: -8%; HCV inh: inconclusive; FMDV antiviral: -22%

Results for Cc1nc(N2CCN(C)CC2)c2c(C)c(C(=O)Nc3ccc(C)c(F)c3)sc2n1 ?
Sm TGR block: 0%; MARV entry inh: inconclusive; RE007 growth inh: -4%; HCV inh: 8.9µM*; Lassa entry inh: 0%; FMDV antiviral: 0%

What do the screens show for `CCc1ccc(CN(C(=O)c2cc(=O)c3ccc(C)cc3o2)C2CCS(=O)(=O)C2)cc1` (stereo unspecified)?
Sm TGR block: 4%; MARV entry inh: -14%[46.1 µM]; Lassa entry inh: -9%[46.1 µM]; FMDV antiviral: -10%

Results for CN1CCN(C2=Nc3cc(Cl)ccc3Nc3ccccc32)CC1 ?
Sm TGR block: -8%; MARV entry inh: 13µM*!; RE007 growth inh: -4%; HCV inh: 0%[8.37 µM]; Lassa entry inh: -14%; FMDV antiviral: -19%

What do the screens show for `Nc1c(Cl)cc(C2=NCCn3c2c2ccc([N+](=O)[O-])cc2[n+]3[O-])cc1Cl`?
Sm TGR block: 40µM*; RE007 growth inh: -10%; HCV inh: 10µM*; FMDV antiviral: -15%

How did NC(=S)n1[nH]c(-c2ccc([N+](=O)[O-])cc2)c(N=Nc2cccc([N+](=O)[O-])c2)c1=O do in these assays?
Sm TGR block: 6%; MARV entry inh: inconclusive; RE007 growth inh: -6%; HCV inh: 10µM*; Lassa entry inh: inconclusive; FMDV antiviral: inconclusive

How did CCOCCCn1c(SCc2nc3ccccc3s2)nc2ccccc2c1=O do in these assays?
Sm TGR block: 6%; MARV entry inh: 7.1µM*; HCV inh: 11µM*; Lassa entry inh: inconclusive; FMDV antiviral: 0%

Results for O=S(=O)(O)c1ccc(N=Nc2ccccc2)cc1 ?
Sm TGR block: 2%; MARV entry inh: 14%[46.1 µM]; RE007 growth inh: -12%; HCV inh: 25%; Lassa entry inh: 19%[46.1 µM]; FMDV antiviral: -17%
